From paper PMC10163288
Not all results are given here. The hit rate among all sequences tested is not known here.

B1: il10ra_site1_normal_mot_39ab2cb694c8b9c1dc7e65c0d672c93e_0001_000000036_0001_53_65_H_._HHH_b2_05692_af2_0001_0000600025_0000002_0 (protein)
chain: SSSSDEEEEELRELVEEVERLIERNDREEALRVAAEALRLAFRARNPEVLQLLWELAKLLSSSSS
B2: il10ra_site1_sap_13_mot_8756ee2cf497b5429c717dfc0c0bcfd6_0001_000000186_0001_1_13_H_._HHH_b2_05518_af2_0001_0000600027_0000001_0_0001 (protein)
chain: SSSSDLEELARAAVRLIEQAIEWGDEERAKFALLALEMAAEETNDPELRELLEELEKLLRGSSSS
B3: il10ra_site1_sap_25_mot_HHH_b1_08133_000000195_0001_1_19_H_._HHH_b1_03607_0001_0000200023_0000001_0_0001_af2pred_0001 (protein)
chain: SSSSSEEVEELEEEARELIKRNDPEEVLKIIRRLARLAFRLNDPEISKIAIELAELLKKLDSSSS
B4: il10ra_site1_normal_mot_HHH_b2_02337_000000026_0001_38_52_H_._HHH_b2_04211_af2_0001_0000300011_0000002_0 (protein)
chain: SSSSDEEREEIEELIKEFEELLERGDREEAVRVVTEALQFALKLGDQELLKRIWELVKSLSSSSS
B5: il10ra_site1_sap_17_mot_HHH_b1_06914_000000280_0001_1_18_H_._HHH_b2_08155_0001_0000100009_0000001_0_0001 (protein)
chain: SSSSDEANERVWELLREALHIDDPEEAREVVEEAAEIAEERNNRVLLHNIRFLLRQLEKGSSSSS
B6: il10ra_site1_sap_23_mot_HHH_b1_08616_000000009_0001_1_19_H_._HHH_b2_04715_af2_0001_0000100004_0000001_0_0001 (protein)
chain: SSSSSDQEEQLIRALLWFAEWTSNPTARRLMLEQAERHARELGNEELREEVERVEKELEESSSSS
B7: il10ra_site1_normal_mot_HHH_b1_05056_000000217_0001_1_20_H_._HHH_b2_03866_0001_0000200011_0000001_0 (protein)
chain: SSSSSSEEREEVEELLEEAEHVDDLRELARILAEAVRFAYEGKDEEALQLVWEVVRRLFSSSSSS
B8: il10ra_site1_sap_16_mot_HHH_b2_00943_af2_000000149_0001_1_17_H_._HHH_b1_06222_0001_0000300032_0000001_0_0001_af2pred_dldesign_0_af2pred (protein)
chain: SSSSSPENEELVRLIREVAELLYDGKPEEAREKLKEAEELTEKLGDEIFKRNIELLRKELESSSS
B9: il10ra_site1_sap_16_mot_HHH_b1_06789_af2_000000041_0001_1_20_H_._HHH_b1_04240_af2_0001_0000500015_0000001_0_0001 (protein)
chain: SSSSSDEEYEEEVERLLEEAEKIPDPREAAEVLLKALRVALRGNDPELLHLVWEVLEEISSSSSS
B10: il10ra_site1_normal_mot_HHH_b1_06057_000000129_0001_22_38_H_._HHH_b2_05766_0001_0000200026_0000001_0 (protein)
chain: SSSSDRTARWSVEFALRVAEELAKRDPERARELLEHLAELLKEARDEELLEEVERLLEEIGSSSS
B11: il10ra_site1_normal_mot_HHH_b2_08287_af2_000000247_0001_1_16_H_._HHH_b2_07820_0001_0000300057_0000001_0_af2pred_0001 (protein)
chain: SSSSDEEEEEVKELLEEAKRIDDPRERTRVLVEAYALAFELNNPELEELVKEVAIELLERSSSSS
B12: il10ra_site1_sap_19_mot_HHH_b1_04514_000000156_0001_1_18_H_._HHH_b1_01679_0001_0000100001_0000001_0_0001_af2pred_0001 (protein)
chain: SSSSSSEAEKEVAKILIEVLRLNDEEAAERISHLLIRLIVEGDERLIEEIRELFEEVEENSSSSS
B13: il10ra_site1_normal_mot_HHH_b1_05672_af2_000000246_0001_1_19_H_._ems_3hC_444_af2_0001_0000400050_0000001_0 (protein)
chain: SSDLREEFSRVLIRAVRAAARHDEEKAEELVRRAEEIAEELGDEELERYVEIVKNFVESATRSSS
B14: il10ra_site1_sap_24_mot_HHH_b2_00622_af2_000000153_0001_40_57_H_._1ad9cd31332199d645683f25bccb3f2f_0001_af2_0001_0000400010_0000001_0_0001 (protein)
chain: SSSSSDEEAEEQVEELLEEAKRIEDREEVLRLLIEANRIAFRAGNDELQREIWRVAQELSSSSSS
B15: il10ra_site1_sap_19_mot_HHH_b1_01585_000000217_0001_1_18_H_._HHH_b1_05870_af2_0001_0000200018_0000002_0_0001 (protein)
chain: SSSSSRAEKVREILEEVVELQRQGDKEEAERLLEELLEELEELGDVNSLVNVEYLLRAVRKSSSS
B16: il10ra_site1_normal_mot_HHH_b1_01827_000000263_0001_1_19_H_._HHH_b2_07433_0001_0000500029_0000001_0_af2pred_0001 (protein)
chain: SSSSSTEEVERVIKLIRRALEIEDEEERRRLLEEAVELAEEGGNLVLLISARFALEDVEQSSSSS
B17: il10ra_site1_sap_10_mot_HHH_b1_05704_af2_000000048_0001_1_18_H_._HHH_b2_04382_0001_0000100002_0000001_0_0001_af2pred_0001 (protein)
chain: SSSSSEEEERVELALRFVKFLLKAGDPEAARFFVEWALEKAKELGNEELEEEAEELLREARSSSS
B18: il10ra_site1_sap_18_mot_HHH_b2_04327_000000030_0001_41_55_H_._HHH_b2_03484_af2_0001_0000400008_0000001_0_0001_af2pred_0001 (protein)
chain: SSSSSSSEEEELMQLAAEISRHASPEEIRRLFELLVRLYHEGDPELKEELRELIEEIKSSSSSSS
B19: il10ra_site1_normal_mot_HHH_b2_07144_000000289_0001_1_18_H_._HHH_b1_03935_0001_0000100008_0000001_1 (protein)
chain: SSSSSEEAEELYELSREVAHLHREGDEEEAKRLLEEAIELAEELGNFNILFALELLLRQLSSSSS
B20: il10ra_site1_sap_20_mot_HHH_b2_00093_af2_000000025_0001_40_54_H_._HHH_b2_05679_0001_0000100006_0000001_0_0001_af2pred_0001 (protein)
chain: SSSSSIHERDVELALLAARLLAERGDPEAVREALELARRQAESTNNEELEELVEEVERELSSSSS
B21: il10ra_site1_normal_mot_8756ee2cf497b5429c717dfc0c0bcfd6_0001_000000186_0001_1_13_H_._HHH_b1_06578_af2_0001_0000300032_0000001_1_af2pred_0001 (protein)
chain: SSSSSIAEEVFRLLREAAELYHEGDKEKAEEILKEAEELAEEANDEIAKVIIEFLKRAIENSSSS
B22: il10ra_site1_normal_mot_HHH_b1_00566_000000151_0001_22_39_H_._HHH_b1_00313_af2_0001_0000700014_0000001_0 (protein)
chain: SSSSDEREEIAILVAEAIILAERRGDKEVAEELWQLLVEAYYHGDPELFREVEELAEKFLSSSSS
B23: il10ra_site1_sap_26_mot_HHH_b2_06857_af2_000000179_0001_42_54_H_._HHH_b1_00069_af2_0001_0000100009_0000001_0_0001_af2pred_0001 (protein)
chain: SSSSSEEREEIYRLIREALELLANGNPEEAEEVLEEAERLAKEANSPLFEFALEAARRKVKSSSS
B24: il10ra_site1_normal_mot_HHH_b2_08186_000000021_0001_43_56_H_._HHH_b1_02914_0001_0000400023_0000001_0 (protein)
chain: SSSSDREERIQELLEEAEELAKEGNPEEAARLLQEAIRLAFELGDEELLKEIWEVLRKVASSSSS

These binders were tested against il10ra, Q13651 (assay: yeast display titration).
Sequence of il10ra, Q13651 (Q13651 whole entry): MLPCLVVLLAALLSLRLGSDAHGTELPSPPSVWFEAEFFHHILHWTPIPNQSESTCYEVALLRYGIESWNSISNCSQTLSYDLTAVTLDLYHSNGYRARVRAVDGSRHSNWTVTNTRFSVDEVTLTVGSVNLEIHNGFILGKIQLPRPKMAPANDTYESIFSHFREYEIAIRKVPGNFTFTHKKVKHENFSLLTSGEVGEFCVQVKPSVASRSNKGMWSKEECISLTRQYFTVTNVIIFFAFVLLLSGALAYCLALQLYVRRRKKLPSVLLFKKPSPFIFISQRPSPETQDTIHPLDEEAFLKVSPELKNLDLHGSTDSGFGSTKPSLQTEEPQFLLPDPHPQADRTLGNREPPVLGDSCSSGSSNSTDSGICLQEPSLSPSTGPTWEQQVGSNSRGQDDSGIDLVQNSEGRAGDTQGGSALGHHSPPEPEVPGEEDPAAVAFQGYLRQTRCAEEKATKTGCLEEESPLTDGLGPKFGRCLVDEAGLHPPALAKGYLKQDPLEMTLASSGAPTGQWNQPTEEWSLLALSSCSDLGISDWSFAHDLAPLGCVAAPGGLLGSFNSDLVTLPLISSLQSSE
With B1 the “apparent Kd” value was “no binding seen (inactive)”.
For B2, the “apparent Kd” value was “no binding seen (inactive)”.
With B3 the apparent Kd was > 233 nM (inactive).
For B4, the “apparent Kd” value was “no binding seen (inactive)”.
In the case of B5, the “apparent Kd” value is reported as “no binding seen (inactive)”.
For B6, the “apparent Kd” value was “no binding seen (inactive)”.
B7 was tested, and the “apparent Kd” value was “no binding seen (inactive)”.
With B8 the “apparent Kd” value was “no binding seen (inactive)”.
For B9, the “apparent Kd” value was “no binding seen (inactive)”.
In the case of B10, the “apparent Kd” value is reported as “no binding seen (inactive)”.
B11 was tested, and the “apparent Kd” value was “no binding seen (inactive)”.
In the case of B12, the “apparent Kd” value is reported as “no binding seen (inactive)”.
In the case of B13, the “apparent Kd” value is reported as “no binding seen (inactive)”.
B14 was tested, and the “apparent Kd” value was “no binding seen (inactive)”.
For B15, the “apparent Kd” value was “no binding seen (inactive)”.
For B16, the “apparent Kd” value was “no binding seen (inactive)”.
In the case of B17, the “apparent Kd” value is reported as “no binding seen (inactive)”.
B18 was tested, and the “apparent Kd” value was “no binding seen (inactive)”.
In the case of B19, the “apparent Kd” value is reported as “no binding seen (inactive)”.
With B20 the “apparent Kd” value was “no binding seen (inactive)”.
For B21, the “apparent Kd” value was “no binding seen (inactive)”.
B22 was tested, and the apparent Kd was 233 to 399 nM (active).
B23 was tested, and the “apparent Kd” value was “no binding seen (inactive)”.
For B24, the “apparent Kd” value was “no binding seen (inactive)”.
